High-throughput results deposited in PubChem by The Scripps Research Institute Molecular Screening Center.
Only some compounds are listed: those with a hit (about 3.5% of all), similar ones and a draw of the others.
FBW7 act – activators of human E3 ligase FBW7; Q969H0; AlphaScreen FBW7–phospho-cyclin E peptide binding, activator screen; normalized activity (activation), % at 26.1 µM; 650,000 tested, 0.13% active; AID 1259310; in the data active = normalized activity above about 1.9%;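 also: purified mutant Fbw7 with reduced substrate affinity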
MITF primary – human MITF inhibition, primary screen; O75030; AlphaScreen MITF homodimerization, bead proximity signal; 650,000 tested, 0.91% active; AID 1259374; inhibition, % at 2.6 µM; in the data active = inhibition above about 50%
GPR151 activ – human GPR151 activation | Q8TDV0 | AID 1508602 | activation, % at 11.2 µM | 650,000 tested, 1% active | PathHunter beta-arrestin GPR151 cells, luminescence; in the data active = activation above about 4.9%
Target sequence (Q8TDV0 whole entry, looked up): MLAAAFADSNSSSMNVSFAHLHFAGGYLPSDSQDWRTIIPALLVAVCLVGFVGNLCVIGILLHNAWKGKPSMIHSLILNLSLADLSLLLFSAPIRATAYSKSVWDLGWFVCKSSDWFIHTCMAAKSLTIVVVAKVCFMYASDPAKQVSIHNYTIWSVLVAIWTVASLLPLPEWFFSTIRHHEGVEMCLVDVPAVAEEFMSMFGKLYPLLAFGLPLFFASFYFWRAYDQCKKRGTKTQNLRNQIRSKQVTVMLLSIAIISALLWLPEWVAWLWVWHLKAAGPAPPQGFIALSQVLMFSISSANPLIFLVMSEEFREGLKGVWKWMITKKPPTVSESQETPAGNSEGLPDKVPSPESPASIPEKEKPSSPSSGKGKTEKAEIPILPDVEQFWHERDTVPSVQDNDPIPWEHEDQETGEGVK
TEAD-YAP block – TEAD-YAP interaction inhibition; HEK-TIYL cells, TEAD-Gal4/YAP UAS-luciferase luminescence; inhibition, % at 9.12 µM; 640,000 tested, 1.4% active; in the data active = inhibition above about 32%
GPR151 confirm – human GPR151 activation, confirmation screen | shares compounds with GPR151 activ | GPR151 PathHunter beta-arrestin cells, luminescence, 90 min; % of EA-reagent control over plate median | activation, % at 11.2 µM | 6,700 tested, under 10 active | AID 1508609;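 active = mean percent activation across replicates above the confirmation screen cutoff of 4.91%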
GPR119 ag – counter-screen for GPR151 activators: effect on human GPR119; 6,700 tested, 0.3% active; activation, % at 11.2 µM; shares compounds with GPR151 activ; GPR119 PathHunter beta-arrestin cells, luminescence, 90 min; 0 = compound-well median, 100 = enzyme-acceptor control;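 active = mean percent activation in the counterscreen above 29.09%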;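 also: counterscreen on off-target GPR119 to flag nonselective hits from the GPR151 activator screen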
Large screens that a line does not name were inactive (follow-up assays come after a bar, where shown); ! = not active in a repeat.

COc1ccc(-c2noc(CN(C(C)C)S(=O)(=O)c3ccc(F)cc3)n2)cc1	GPR151 activ 11 | GPR151 confirm inactive | GPR119 ag inactive
COc1cc(C=O)ccc1Oc1nc2ccccc2n2cnnc12	GPR151 activ 5.8 | GPR151 confirm inactive | GPR119 ag inactive
Cc1ccc(CN2CCNC(=O)C2CC(=O)NCc2cc(C(F)(F)F)ccc2F)cc1 (stereo not given)	GPR151 activ 6.5 | GPR151 confirm inactive | GPR119 ag inactive
Cc1ccc(C(=O)COC(=O)c2cc(-c3ccc(C)c(C)c3)nc3ccc(C)cc23)cc1	none
CC1(C)Cc2c(sc3ncnc(NNC(=O)c4ccccc4)c23)CO1	GPR151 activ 6.3 | GPR151 confirm inactive | GPR119 ag inactive
COc1ccc(/C=N/NC(=O)COc2ccc(Cl)cc2Cl)cc1O	GPR151 activ 9.4 | GPR151 confirm inactive | GPR119 ag inactive
COC(=O)c1c(C)[nH]c(C(=O)COC(=O)CCc2ccc(OC)c(OC)c2)c1C	GPR151 activ 5.7 | GPR151 confirm inactive | GPR119 ag inactive
O=C(/C=C/c1ccc(-c2ccc(Br)cc2)o1)N1CCOCC1	GPR151 activ 5.4 | GPR151 confirm inactive | GPR119 ag inactive
N/C(=N\OC(=O)Cc1ccc(-c2ccccc2)cc1)c1ccccc1	none
Cc1ccccc1CN1CCN(Cc2ccn[nH]2)CC1CCO (stereo not given)	GPR151 activ 6.0 | GPR151 confirm inactive | GPR119 ag inactive
O=C(Nc1ccc([N+](=O)[O-])cc1)c1sc2cccc(Cl)c2c1Cl	none
C=CCN1C(=O)/C(=C/c2ccc(OCC(=O)O)cc2)S/C1=N/c1nccs1	GPR151 activ 7.0 | GPR151 confirm inactive | GPR119 ag inactive
Cc1ccc(-c2c(Nc3ccc(Cl)cc3)c(=O)c2=O)cc1	GPR151 activ 5.0 | GPR151 confirm inactive | GPR119 ag inactive
CC(C)C(=O)NCCn1nc(-c2ccco2)ccc1=O	none
COc1ccc(C(N)=O)cc1NC(=O)CC(O)(C(F)(F)F)C(F)(F)F	GPR151 activ 7.3 | GPR151 confirm inactive | GPR119 ag inactive
COc1cc(/C=C2\N=C(c3ccccc3F)OC2=O)cc(Br)c1OC(C)=O	none
O=C1C(c2ccccc2)Nc2c3ccccc3nc(=S)n21 (stereo not given)	none
COc1ccc(-c2cc(CC(=O)NC3CCCC3)no2)cc1OC	none
CCOC(=O)c1ccc(-n2c(C)cc(/C=N/Nc3ccccn3)c2C)cc1	none
CCCC(c1nnnn1CC1CCCO1)N1CCN(c2cc(C)ccc2C)CC1 (stereo not given)	none
COc1ccc(OC)c(NC(=O)CCN(C)Cc2ccccc2)c1	GPR151 activ 10.9 | GPR151 confirm inactive | GPR119 ag inactive
COc1ccc(CN2CCN(C(=O)c3ccco3)CC2)c(OC)c1OC	none
C=CCOC(=O)c1cc(-c2ccc(/C=N/Nc3nn[nH]n3)o2)ccc1Cl	GPR151 activ 5.0 | GPR151 confirm inactive | GPR119 ag inactive
O=C(Nc1ccc(Cl)c(-c2nc3cc(Cl)ccc3o2)c1)c1ccc([N+](=O)[O-])o1	GPR151 activ 7.0 | GPR151 confirm inactive | GPR119 ag inactive
O=C(NC1CCCCCC1)c1ccc(N2CCCC2=O)cc1	none
CCCCCCCCCCCCCCCC(=O)C(F)(F)F	GPR151 activ 5.0! (no result: TEAD-YAP block) | GPR151 confirm inactive | GPR119 ag inactive
CCCCCCn1c(N/N=C/c2ccc([N+](=O)[O-])cc2)nc2c1c(=O)[nH]c(=O)n2C	GPR151 activ 5.9 | GPR151 confirm inactive | GPR119 ag inactive
CCn1c(=O)c(=O)[nH]c2cc(C(=O)N3CCN(c4ccccc4O)CC3)ccc21	none
COc1ccc(OCC(O)CNCCC(C)C)c(C(C)(C)C)c1 (stereo not given)	none
C=CCn1cc(/C=c2\sc3n(c2=O)C(c2ccc(OC)cc2)C(C(=O)OCC)=C(C)N=3)c2ccccc21 (stereo not given)	GPR151 activ 5.0 | GPR151 confirm inactive | GPR119 ag inactive
O=C1CC(c2ccccc2)Sc2nc3ccccc3n21 (stereo not given)	none
COc1ccc(CCNC(=O)c2csc(Nc3nc4ccccc4n3C)n2)cc1	none
C=CCSc1nnc2c(n1)OC(c1cc3c(cc1[N+](=O)[O-])OCO3)N(C(C)=O)c1ccccc1-2 (stereo not given)	none
